Test results: PubChem BioAssay (NCI)
The panel holds about 79,000 compounds, 15% with a hit somewhere; the sample as a whole holds those more often. A number with no mark means an inactive call. The source made the active and inactive calls. No stated cut-off is given here; in the data, active means growth inhibition above about 70%; inactive means the rest.

Test: NCI Yeast Anticancer Drug Screen. Data for the rad50EPP+ strain (AID 151);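 further: 0% = growth of vehicle-treated control cultures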
Settings: S. cerevisiae rad50 mutant strain, at 33.0 µM, stronger effect = higher value
Procedure, shortened: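 In this screen, rad50EPP+ yeast were exposed to compounds. Growth inhibition was scored against vehicle-treated controls.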

Compound | growth inhibition
Fc1ccc(Nc2ccc3ccccc3c2)cc1 | 4%
O=S1(=O)CCC2=CC(C(F)(F)F)=CC(C(F)(F)F)=CN21 | 38%
O=C(Cc1ccccc1)NNc1nc(NNC(=O)c2ccncc2)nc(Nc2ccc([N+](=O)[O-])cc2)n1 | 11%
CCCCS/C(=C(/C#N)C(N)=O)c1cc2c([nH]1)CCCC2 | 22%
O=C(O)c1ccccc1C(=O)OC1CCc2ccccc2C1 (stereo not given) | -8%
CCOC(=O)/C(=C\c1cccc(C)c1)C(C)=O | 91% (active)
Cc1cccc2c(Cl)c3cccc(C)c3nc12 | 64%
N#CSCC1COc2ccccc2O1 (stereo not given) | 83% (active)
Cc1ccc(S(=O)(=O)NC(=O)C2C(=O)CC3(CCCCC3)CC2=O)cc1 | -12%

Same assay, conditions: S. cerevisiae rad50 mutant strain, at 100.0 µM, stronger effect = higher value

Compound | growth inhibition
CC(CN(C)C)C(=O)/C=C/c1ccc(Cl)c(Cl)c1 (stereo not given) | 89% (active)
C/C(=N/NC(=S)Nc1ccccc1C)c1ccccn1 | 4%
O=C1/C(=C/c2ccc(Cl)c(Cl)c2)CNC/C1=C\c1ccc(Cl)c(Cl)c1 | 32%
CC(C)OP(=O)(OC(C)C)C(=NCCO)NNc1ccc([N+](=O)[O-])cc1 | 94% (active)
N#CCC(=O)N/N=C(\c1ccccc1)C(c1ccccc1)C1(O)C(=O)Nc2c(Cl)ccc(Cl)c21 (stereo not given) | 32%
CC(C)(CN1CCCCC1)C(=O)CC(SCCS(=O)(=O)O)c1ccccc1 (stereo not given) | -5%
COC1=CCC23C(=O)C=CC(=O)C2(C1)C(=O)c1ccccc1C3=O (stereo not given) | 62%
CCCCN(CCCC)c1ccc(N=Nc2ccc(S(=O)(=O)O)cc2)cc1 | 87% (active)
c1ccc2nc3c(nc2c1)sc1ccccc13 | 84% (active)
O=C1c2ccccc2-c2ccc(N=Cc3ccccc3)cc21 | 97% (active)
CNC(=S)N/N=C(/C)CCC/C(C)=N/NC(=S)NC | 43%
Nc1ccc(/C=C/c2ccc3cccnc3c2)cc1 | 41%
CCOC(=O)Nc1ccc(C)c(NC(=O)OCC)c1 | 47%
CCN(CC)CCNc1ccc2nc(C)n3c4ccc(OC)cc4c(=O)c1c23 | 31%
O=C(c1cc(=O)c2ccc(O)cc2o1)c1ccc(Cl)cc1Cl | 96% (active)
O=C(Cc1ccccc1)NN1C(=O)C(Cl)C1c1cc(Br)cc(Br)c1O (stereo not given) | 59%
O=[N+]([O-])/C=C/c1cc2ccc3ccccc3c2[nH]1 | 87% (active)
Fc1ccc(Nc2ccc3ccccc3c2)cc1 | 7%
O=S1(=O)CCC2=CC(C(F)(F)F)=CC(C(F)(F)F)=CN21 | 79% (active)
O=C(Cc1ccccc1)NNc1nc(NNC(=O)c2ccncc2)nc(Nc2ccc([N+](=O)[O-])cc2)n1 | -3%
CCCCS/C(=C(/C#N)C(N)=O)c1cc2c([nH]1)CCCC2 | 31%
O=C(O)c1ccccc1C(=O)OC1CCc2ccccc2C1 (stereo not given) | -12%
CCOC(=O)/C(=C\c1cccc(C)c1)C(C)=O | 99% (active)
Cc1cccc2c(Cl)c3cccc(C)c3nc12 | 61%
N#CSCC1COc2ccccc2O1 (stereo not given) | 97% (active)
Cc1ccc(S(=O)(=O)NC(=O)C2C(=O)CC3(CCCCC3)CC2=O)cc1 | -21%

Test: NCI Yeast Anticancer Drug Screen. Data for the mgt1 strain (AID 153)
Settings: S. cerevisiae mgt1 mutant growth inhibition; at 1.2 µM; stronger effect = higher value
Procedure, shortened: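 mgt1 strain exposed; growth vs vehicle control recorded as inhibition.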

Compound | growth inhibition
CC(CN(C)C)C(=O)/C=C/c1ccc(Cl)c(Cl)c1 (stereo not given) | 4%
CCCCCCNCCCNc1c2cc(OC)ccc2nc2cccc([N+](=O)[O-])c12 | 0%
NC(=S)N1N=C2c3ccccc3CC[C@H]2[C@@H]1c1ccc(Cl)cc1 | 7%
C/C(=N/NC(=S)Nc1ccccc1C)c1ccccn1 | -6%
O=C1/C(=C/c2ccc(Cl)c(Cl)c2)CNC/C1=C\c1ccc(Cl)c(Cl)c1 | 5%
CC(C)OP(=O)(OC(C)C)C(=NCCO)NNc1ccc([N+](=O)[O-])cc1 | -34%
N#CCC(=O)N/N=C(\c1ccccc1)C(c1ccccc1)C1(O)C(=O)Nc2c(Cl)ccc(Cl)c21 (stereo not given) | 1%
CC(C)(CN1CCCCC1)C(=O)CC(SCCS(=O)(=O)O)c1ccccc1 (stereo not given) | 1%
COC1=CCC23C(=O)C=CC(=O)C2(C1)C(=O)c1ccccc1C3=O (stereo not given) | -24%
CCCCN(CCCC)c1ccc(N=Nc2ccc(S(=O)(=O)O)cc2)cc1 | 19%
c1ccc2nc3c(nc2c1)sc1ccccc13 | 2%
O=C1c2ccccc2-c2ccc(N=Cc3ccccc3)cc21 | -4%
CNC(=S)N/N=C(/C)CCC/C(C)=N/NC(=S)NC | 3%
Nc1ccc(/C=C/c2ccc3cccnc3c2)cc1 | 0%
COc1ccc2c3c1OC(C)C31CC(=O)CCC1CC2 (stereo not given) | -8%
CCOC(=O)Nc1ccc(C)c(NC(=O)OCC)c1 | 3%
CCN(CC)CCNc1ccc2nc(C)n3c4ccc(OC)cc4c(=O)c1c23 | 36%
C[N+](C)([O-])CCCNc1c2ccccc2nc2cccc([N+](=O)[O-])c12 | -5%

Compound | growth inhibition
O=C(c1cc(=O)c2ccc(O)cc2o1)c1ccc(Cl)cc1Cl | -9%
CCCNC(=O)OCc1c(COC(=O)NCCC)c(-c2ccc(Cl)c(Cl)c2)n2c1CCC2 | -48%
O=C(Cc1ccccc1)NN1C(=O)C(Cl)C1c1cc(Br)cc(Br)c1O (stereo not given) | -5%
CCOC(=O)C(Cc1c2ccccc2cc2ccccc12)(NC(C)=O)C(=O)OCC | -3%
O=[N+]([O-])/C=C/c1cc2ccc3ccccc3c2[nH]1 | 15%
Fc1ccc(Nc2ccc3ccccc3c2)cc1 | -2%
O=S1(=O)CCC2=CC(C(F)(F)F)=CC(C(F)(F)F)=CN21 | 15%
O=C(Cc1ccccc1)NNc1nc(NNC(=O)c2ccncc2)nc(Nc2ccc([N+](=O)[O-])cc2)n1 | 4%
CCCCS/C(=C(/C#N)C(N)=O)c1cc2c([nH]1)CCCC2 | -7%
O=C(O)c1ccccc1C(=O)OC1CCc2ccccc2C1 (stereo not given) | -4%
CCOC(=O)/C(=C\c1cccc(C)c1)C(C)=O | -2%
NC(=S)N/N=C1\c2ccccc2CCC1CCC1(O)CCc2ccccc2C1=O (stereo not given) | 21%
Cc1cccc2c(Cl)c3cccc(C)c3nc12 | -4%
Nc1ccc2c(c1)C(=O)c1c(F)cccc1-2 | -1%
N#CSCC1COc2ccccc2O1 (stereo not given) | -25%
Cc1ccc(S(=O)(=O)NC(=O)C2C(=O)CC3(CCCCC3)CC2=O)cc1 | -24%
CC1=NN(C(=O)c2ccccc2O)C(=O)/C1=C/c1ccco1 | -5%
